Assay outcomes as filed in PubChem BioAssay.
In the library only some 3% were active in any assay of this set; here they are far more common.
TWEAK-Fn14 inh – TWEAK-Fn14 signaling inhibition; 2% of 360,000 active; TWEAK-stimulated Fn14 reporter cells, luciferase luminescence, 8 h; inhibition, % at 10 µM; in the data active = inhibition above about 50%
TROY NFkB inh – TROY signaling inhibition. Q293 LMP1-TROYcd NF-kB luciferase reporter, 4 h. inhibition, % at 10 µM. 0.98% of 360,000 active;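 active = compounds whose plate-normalised and pattern-corrected inhibition of the luciferase reporter signal at the single screening dose is 50% or more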
LGR2 antag – inhibitors of bursicon-induced Drosophila LGR2 receptor cAMP signaling; HEK293 LGR2, CRE-luciferase, bursicon-stimulated, 4 h; inhibition, % at 9.99 µM; 0.35% of 380,000 active; AID 720647;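 active = drop in luminescence signal, shown as inhibition above about 50% in the replicate tests, limit read from the data, passing the limit was not always enough; inconclusive = probably only some replicates passing the limit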;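 also: agonist challenge used bursicon conditioned medium at about half maximal strength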
MITF act – increases MITF-driven TRPM1 promoter luciferase signal; activation, % at 12.5 µM; AID 588334; 0.75% of 300,000 active; SK-MEL-5 TRPM1-promoter luciferase, 24 h; % of positive control, neutral wells = 0;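 active = mean activation of at least 80% with every replicate also reaching 80%; inconclusive = mean reaches 80% but some replicate falls short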
EBV LMP1 NFkB – Epstein-Barr LMP1 NF-kappaB reporter inhibition | inhibition, % at 12.5 µM | LMP1-induced NF-kappaB luciferase reporter cells, luminescence | AID 504558 | 0.69% of 350,000 active; in the data active = inhibition above about 41%; inconclusive = no clear call, values can overlap the other calls
TRPM1 prom inh – inhibitors of MITF-driven TRPM1 promoter in melanoma cells; AID 488899; 0.83% of 330,000 active; inhibition, % at 12.5 µM; SK-MEL-5 TRPM1 promoter luciferase, 24 h;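 active = mean inhibition across replicates of 60% or more, whatever share of single replicates reaches that level; inconclusive = some that reach 60%, reason not given; inactive = mean inhibition across replicates below 60%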
Large screens that a line does not name were inactive; ! = a repeat was not active.

Cc1ccc(Cn2ncc3c(N4CCN(C)CC4)ncnc32)cc1	none
O=C(NCC[C@H]1CC[C@H](NC(=O)C2CCC2)[C@H](CO)O1)c1cnccn1	none (no result: TWEAK-Fn14 inh, TROY NFkB inh, MITF act, EBV LMP1 NFkB, TRPM1 prom inh)
Cc1cc(C)n(C(C)CC(=O)Nc2ccc3c(c2)OCCO3)n1 (stereo unspecified)	TWEAK-Fn14 inh 60.8
CCC(=O)NC(c1ccccc1OC)c1ccc2cccnc2c1O (stereo unspecified)	EBV LMP1 NFkB 65, TRPM1 prom inh 66 (no result: LGR2 antag)
COc1ccc(-c2cc(CNC(C)=O)on2)cc1	none (no result: LGR2 antag)
CC(NC(=O)OC(C)(C)C)C(=O)Oc1cc2oc(=O)cc(-c3ccccc3)c2cc1Cl (stereo unspecified)	TWEAK-Fn14 inh 71 (no result: LGR2 antag)
Cc1ccc2nc(/C(C#N)=C\c3ccc([N+](=O)[O-])o3)[nH]c2c1	TWEAK-Fn14 inh 98.7, TRPM1 prom inh 92.4 (no result: LGR2 antag)
O=C(N/N=C/c1cn(-c2ccccc2)nc1-c1ccc(F)cc1)c1ccc(Br)o1	TWEAK-Fn14 inh 52.7 (no result: LGR2 antag)
C[C@@H]1CN([C@@H](C)CO)C(=O)Cc2cc(NC(=O)Cc3cn(C)c4ccccc34)ccc2O[C@H]1CN(C)C(=O)Nc1cccc2ccccc12	none (no result: TWEAK-Fn14 inh, TROY NFkB inh, MITF act, EBV LMP1 NFkB, TRPM1 prom inh)
Cc1ccc(N(C)C(=O)C2CCCN2S(=O)(=O)c2ccc3c(c2)n(C)c(=O)c(=O)n3C)cc1 (stereo unspecified)	TWEAK-Fn14 inh 66
C/C=C/c1ccc2c(c1)O[C@@H](CN(C)C(=O)C1CC1)[C@@H](C)CN([C@H](C)CO)S2(=O)=O	none (no result: TWEAK-Fn14 inh, TROY NFkB inh, MITF act, EBV LMP1 NFkB, TRPM1 prom inh)
N/C(=N\OC(=O)c1ccc2c(c1)OCO2)c1cccnc1	none (no result: LGR2 antag)
CC(C)C[C@@H](CN1CCCC1CN1C(=S)NC[C@@H]1Cc1ccc(O)cc1)N1C[C@H](Cc2ccc(O)cc2)N(CC2CCCCC2)C1=S (stereo partly specified)	TWEAK-Fn14 inh 56
C[C@@H]1CCCCO[C@H](CN(C)S(=O)(=O)c2ccc(Cl)cc2)[C@@H](C)CN([C@@H](C)CO)C(=O)c2cc(NC(=O)CCC(F)(F)F)ccc2O1	none (no result: TWEAK-Fn14 inh, TROY NFkB inh, MITF act, EBV LMP1 NFkB, TRPM1 prom inh)
C[C@H](CO)N1C[C@H](C)[C@@H](CN(C)C(=O)Nc2ccc3c(c2)OCO3)Oc2ncc(-c3cncnc3)cc2C1=O	none (no result: TWEAK-Fn14 inh, TROY NFkB inh, MITF act, EBV LMP1 NFkB, TRPM1 prom inh)
CSc1nnnn1-c1ccc(Cl)cc1	none
COC(=O)C[C@H]1CC[C@@H]2[C@@H](COc3ccc(NC(=O)Nc4ccc(C)cc4)cc3C(=O)N2C)O1	none (no result: TWEAK-Fn14 inh, TROY NFkB inh, MITF act, EBV LMP1 NFkB, TRPM1 prom inh)
C[C@H](CO)N1C[C@H](C)[C@H](CN(C)C(=O)Cc2cccnc2)Oc2cc(C3=CCCCC3)ccc2S1(=O)=O	none (no result: TWEAK-Fn14 inh, TROY NFkB inh, MITF act, EBV LMP1 NFkB, TRPM1 prom inh)
Cc1ccc(CC2S/C(=C(/C#N)C(=O)NCc3ccco3)N(c3ccccc3)C2=O)cc1 (stereo unspecified)	none (no result: LGR2 antag)
O=S(=O)(CC(CN1CCCC1)N1CCCC1)c1ccc2ccccc2c1 (stereo unspecified)	TRPM1 prom inh 76 (no result: LGR2 antag)
CO[C@@H]1CN(C)C(=O)c2ccc(NS(C)(=O)=O)cc2OC[C@H](C)N(Cc2cccnc2)C[C@H]1C	none (no result: TWEAK-Fn14 inh, TROY NFkB inh, MITF act, EBV LMP1 NFkB, TRPM1 prom inh)
COc1ccc(CNC(=O)C[C@H]2CC[C@H](NC(=O)c3cccc(F)c3)[C@H](CO)O2)cc1	none (no result: TWEAK-Fn14 inh, TROY NFkB inh, MITF act, EBV LMP1 NFkB, TRPM1 prom inh)
Cc1cnc2c(c1)C(=O)c1ccccc1-2	none
COc1ccccc1NC(=O)N[C@@H]1CC[C@H](CCn2cc(-c3ccccc3)nn2)O[C@H]1CO	none (no result: TWEAK-Fn14 inh, TROY NFkB inh, MITF act, EBV LMP1 NFkB, TRPM1 prom inh)
Cc1c(/C(O)=C2/C(=O)C(=O)N(Cc3cccnc3)C2c2cccs2)cnn1-c1ccccc1 (stereo unspecified)	TWEAK-Fn14 inh 83.2, TROY NFkB inh 84.8 (no result: LGR2 antag)
CCOc1cc(/C=N/N=C(N)N)ccc1OCc1ccc(Cl)cc1	LGR2 antag 53, TRPM1 prom inh 90
Cc1cc(C)cc(NC(=O)Nc2ccc(-n3ccc(C(F)(F)F)n3)cc2)c1	none
O=S(=O)(c1ccccc1F)N1CC[C@H]2[C@H](CO)Nc3ccc(-c4cccc(F)c4)cc3[C@H]21	none (no result: TWEAK-Fn14 inh, TROY NFkB inh, MITF act, EBV LMP1 NFkB, TRPM1 prom inh)
O=C(NCc1ccccc1)c1noc2c1CCCCC2	MITF act 101 (no result: LGR2 antag)
Cc1ccccc1NC(=O)CSc1nc(N2CCCCC2)nc(N2CCCCC2)n1	none (no result: LGR2 antag)
N/C(=N\OC(=O)COc1ccc(Cl)cc1Cl)c1cccnc1	MITF act 141.6
Nc1ncnc2nc[nH]c12	EBV LMP1 NFkB 59!
Oc1ccc(C[C@H]2CN([C@@H](Cc3ccccc3)CN3CCCC3CN3C(=S)NC[C@@H]3Cc3ccccc3)C(=S)N2CC2CCCCC2)cc1 (stereo partly specified)	none (no result: MITF act, EBV LMP1 NFkB, TRPM1 prom inh)
C[C@@H]1CN([C@H](C)CO)C(=O)CCCn2cc(nn2)CO[C@H]1CN(C)Cc1ccc2c(c1)OCCN2C	none (no result: TWEAK-Fn14 inh, TROY NFkB inh, MITF act, EBV LMP1 NFkB, TRPM1 prom inh)
CC(=O)Nc1cccc(N(C)S(C)(=O)=O)c1	none (no result: LGR2 antag)
